We go through 13 molecules from PubChem BioAssay (Tox21).

Values joined by “and” are separate entries in the source; they are usually repeats but may differ in a detail not shown here. Equal values may be shown once. Results filed as inconclusive are left out. The source holds several records for some structures; these can differ, active in one and inactive in another. Active and inactive are the calls of the source. Unless noted, calls follow the shape of the full dose curve.

The nature of assay [1]: Nuclear factor erythroid 2-related factor 2/antioxidant responsive element (Nrf2/ARE) small molecule agonists: luciferase reporter gene qHTS assay in human keratinocytes (AID 1919969). Also: nearly all actives have a fitted effect of over 35% in size. Also: potency is read from the fitted curve at half-maximal effect.
Assay [2] has as its target Gonadotropin-releasing hormone receptor (Homo sapiens) (UniProt P30968). Nature of the assay: Human gonadotropin-releasing hormone receptor (GnRHR) small molecule agonists, calcium flux assay in GnRHR-HEK293 cells (AID 1920063). Also: nearly all actives have a fitted effect of over 35% in size. In short, it runs like this:
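HEK293 cells stably expressing human GnRHR were plated 18 h at 37 °C, loaded with calcium dye 1 h at 37 °C, then given compound in agonist mode; fluorescence (Ex/Em 480/540) read kinetically for 3 min at 1 s intervals.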

Assay [3] addresses KiSS-1 receptor (Homo sapiens) (UniProt Q969F8). Nature of the assay: Human kisspeptin (KISS1R) small molecule agonists, calcium flux assay in KISS1R-HEK293 cells (AID 1920064; active = well fitted activation curve with a large enough effect in the repeat runs). In short, it runs like this: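 HEK293 cells stably expressing human KISS1R were plated 18 h at 37 °C, loaded with calcium dye for 1 h at 37 °C, then given compound by pin tool. Fluorescence (Ex/Em 480/540) was read kinetically for 3 min.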
In general terms: A change in cytosolic calcium serves as a functional read-out for many receptors and channels.

Assay [4] in a line: G protein-coupled receptor (GPCR) small molecule agonists, calcium flux assay: HEK293 wild type cell line counter screen (AID 1920065). In short, it runs like this: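 Cells were plated and cultured 18 h at 37 C/5% CO2, then loaded with calcium dye for 1 h at 37 C. Compounds in DMSO were pin-transferred in agonist mode, and fluorescence (Ex/Em 480/540) was read kinetically for 3 min at 1 s intervals.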

Assay [5] in a line: p53 small molecule agonists, cell-based qHTS assay with human liver microsomes: qHTS cell viability counter screen (AID 1963579). Also: nearly all actives have a fitted effect of over 45% in size. In short, it runs like this: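 After the 460/530 nm beta-lactamase read, CellTiter-Glo was added to the same wells and luminescence measured after 30 min at room temperature, giving viability of p53RE-bla cells treated 16 h with compounds plus microsomes and NADPH.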
(In qHTS, concentration-response curves come from the screen itself.)

Assay [6] is described as follows: p53 small molecule agonists, cell-based qHTS assay with rat liver microsomes: qHTS cell viability counter screen (AID 1963580). Also: nearly all actives have a fitted effect of over 45% in size. Also: potency is read from the fitted curve at half-maximal effect. In short, it runs like this:
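Intracellular ATP, by CellTiter-Glo luminescence, defines viability. HCT-116 p53RE-bla cells, 4,000 per well, were compound-treated in the presence of rat liver microsomes and NADPH for 16 h at 37 C.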

Assay [7] can be described thus: p53 small molecule agonists, cell-based qHTS assay: qHTS cell viability counter screen (AID 1963581). Also: nearly all actives have a fitted effect of over 45% in size. A digest of the protocol:
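p53RE-bla HCT-116 cells were exposed to compounds for 16 h at 37 C; after the beta-lactamase FRET read in the same wells, CellTiter-Glo was added and luminescence (intracellular ATP) read after 30 min at room temperature.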

Assay [8] addresses 5-hydroxytryptamine receptor 2A (Homo sapiens) (UniProt P28223). Nature of the assay: 5-hydroxytryptamine receptor 2A (HTR2A) small molecule antagonists, cell-based qHTS assay (AID 1963586). Also: nearly all actives have a fitted effect of over 45% in size. In short, it runs like this: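 Antagonist-mode intracellular calcium assay: DOI (4 nM) added after 5 min compound pre-incubation at room temperature to dye-loaded HTR2A-CHO cells. Fluorescence followed for 3 min, sampled every second.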

In assay [9] the target is Muscarinic acetylcholine receptor M1 (Homo sapiens) (UniProt P11229). Nature of the assay: Cholinergic receptor muscarinic 1 (CHRM1) small molecule antagonists, cell-based qHTS assay (AID 1963588). Also: nearly all actives have a fitted effect of over 40% in size. In short, it runs like this:
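CHRM1-CHO calcium-flux assay, antagonist mode. Cells were seeded 18 h, dye-loaded 1 h at 37 C and given compound for 5 min at RT, then acetylcholine was added at 50nM. FDSS fluorescence was read 3 min; 15 concentrations, three runs.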

For assay [10] the target is unchanged. Nature of the assay: Cholinergic receptor muscarinic 1 (CHRM1) small molecule agonists, cell-based qHTS assay (AID 1963589). Also: nearly all actives have a fitted effect of over 35% in size. In short, it runs like this: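 CHO cells stably expressing human CHRM1, seeded 18 h at 37 C/5% CO2, dye-loaded 1 h at 37 C, then given compound in agonist mode; intracellular calcium fluorescence read kinetically at 1 s intervals. Fifteen concentrations, three independent runs.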

Assay [11] is described as follows: cAMP Responsive Elements (CRE) small molecule agonists, cell-based qHTS assay (AID 1963590). Also: potency is read from the fitted curve at half-maximal effect. A digest of the protocol: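 CRE-bla HEK 293T cells in DMEM with 10% dialyzed FBS, NEAA, pyruvate and 25 mM HEPES were plated 18 h at 37 C/5% CO2, then exposed to compounds in DMSO for 3 h before LiveBLAzer B/G FRET substrate addition.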
The nature of assay [12]: cAMP Responsive Elements (CRE) small molecule antagonists, cell-based qHTS assay (AID 1963591; active = well fitted inhibition curve with a large enough effect in the signal ratio in the repeat runs, not every such curve was filed as active; the % refers to the signal ratio). In short, it runs like this:
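CRE-bla HEK293T cells were plated 18 h at 37 °C/5% CO2, pinned with compound in DMSO, then stimulated with NKH477 at 0.25 uM final for 3 h. LiveBLAzer B/G FRET substrate was added and plates incubated 2 h at room temperature.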

Assay [13] concerns the target Beta-2 adrenergic receptor (Homo sapiens) (UniProt P07550). Nature of the assay: Adrenergic beta2 receptor (ADRB2) small molecule antagonists, cell-based qHTS assay (AID 1963592). Also: nearly all actives have a fitted effect of over 50% in size. Also: potency is read from the fitted curve at half-maximal effect. In short, it runs like this: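 Cells (CHO, stable ADRB2 overexpression) incubated 18-20hr at 37C; compounds added from DMSO; agonist mix (1nM isoproterenol, 100uM IBMX, 25uM Ro-20-1724) added; 0.5hr RT; d2-cAMP and anti-cAMP-cryptate added; 1hr RT; 665/615 nm read.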

The target is the same in assay [14]. Nature of the assay: Adrenergic beta2 receptor (ADRB2) small molecule agonists, cell-based qHTS assay (AID 1963593).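 Also: CHO cells stably overexpressing human ADRB2.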 A digest of the protocol:
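CHO cells stably over-expressing ADRB2 were plated overnight at 37C, then dosed with compounds plus a stimulation mix containing 100uM IBMX and 25uM Ro-20-1724 for 0.5hr at room temperature. cAMP was measured by HTRF competition, 1hr.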

Assay [15] concerns the target D(2) dopamine receptor (Homo sapiens) (UniProt P14416). Nature of the assay: Dopamine D2 receptor (DRD2) small molecule agonists, cell-based qHTS assay (AID 1963594). Also: nearly all actives have a fitted effect of over 35% in size. In short, it runs like this:
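cAMP accumulation in DRD2-HEK293 cells measured by HTRF after 1 h detection; compounds added 10 min before NKH477 (200nM […]) forskolin-analogue stimulation, 30 min at room temperature, with Ro20-1724 present at 0.1 mM final.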

Assay [16] has the same target. Nature of the assay: Dopamine D2 receptor (DRD2) small molecule antagonists, cell-based qHTS assay (AID 1963595; active = well fitted inhibition curve with a large enough effect in the signal ratio in the repeat runs, with a control signal flat; the % refers to the signal ratio; also: potency is read from the fitted curve at half-maximal effect). A digest of the protocol:
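Antagonism was scored as restored cAMP in HEK293-DRD2 cells. These cells were stimulated with 200 nM NKH477 and 12 nM quinpirole for 30 min at room temperature, in the presence of 0.1 mM Ro20-1724.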

Assay [17] concerns the target 5-hydroxytryptamine receptor 2A (Homo sapiens) (UniProt P28223). Nature of the assay: 5-hydroxytryptamine receptor 2A (HTR2A) small molecule agonists, cell-based qHTS assay (AID 1963587). Also: nearly all actives have a fitted effect of over 30% in size. Also: potency is read from the fitted curve at half-maximal effect. A digest of the protocol:
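Kinetic calcium-flux fluorescence (2 min, 1 sec intervals) after compound addition in agonist mode. HTR2A-CHO cells were cultured 18 h, then dye-loaded 1 h at 37 C.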

The nature of assay [18]: p53 small molecule agonists, cell-based qHTS assay with rat liver microsomes (AID 1963578). In short, it runs like this: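 Metabolic activation is supplied by rat liver microsomes with NADPH (each 0.5 mg/mL final). p53RE-bla cells incubate with compound 16 h at 37 C; reporter activity is measured by LiveBLAzer fluorescence.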
Assay [19] is described as follows: p53 small molecule agonists, cell-based qHTS assay (AID 1963582; active = well fitted activation curve with a large enough effect in the signal ratio in the repeat runs, not every such curve was filed as active; the % refers to the signal ratio). A digest of the protocol:
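p53RE-bla beta-lactamase reporter cells rested 5 h at 37 C/5% CO2, then received compounds in DMSO by pin transfer and were incubated 16 h at 37 C. LiveBLAzer B/G FRET substrate was loaded for 2 h at room temperature before fluorescence reading.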

Sequence of KiSS-1 receptor (Homo sapiens) (Q969F8 whole entry, looked up): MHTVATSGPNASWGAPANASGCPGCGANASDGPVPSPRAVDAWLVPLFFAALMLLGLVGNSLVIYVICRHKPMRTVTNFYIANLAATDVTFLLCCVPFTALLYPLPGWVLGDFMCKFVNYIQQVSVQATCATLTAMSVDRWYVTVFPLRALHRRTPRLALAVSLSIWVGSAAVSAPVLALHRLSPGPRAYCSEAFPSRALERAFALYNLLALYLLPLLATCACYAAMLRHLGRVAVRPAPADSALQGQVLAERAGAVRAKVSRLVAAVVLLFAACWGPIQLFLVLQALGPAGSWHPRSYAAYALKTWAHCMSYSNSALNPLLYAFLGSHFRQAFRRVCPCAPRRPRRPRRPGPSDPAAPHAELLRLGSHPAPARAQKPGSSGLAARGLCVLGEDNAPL
Sequence of Gonadotropin-releasing hormone receptor (Homo sapiens) (P30968 whole entry, looked up): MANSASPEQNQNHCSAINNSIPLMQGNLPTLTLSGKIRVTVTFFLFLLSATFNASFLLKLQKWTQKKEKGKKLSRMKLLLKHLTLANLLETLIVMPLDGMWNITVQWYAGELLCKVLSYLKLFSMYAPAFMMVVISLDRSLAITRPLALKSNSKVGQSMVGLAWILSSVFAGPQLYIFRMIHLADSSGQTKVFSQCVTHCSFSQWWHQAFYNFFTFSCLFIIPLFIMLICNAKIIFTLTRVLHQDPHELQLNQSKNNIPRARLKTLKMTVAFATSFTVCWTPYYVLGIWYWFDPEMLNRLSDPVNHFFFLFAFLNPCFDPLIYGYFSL
Sequence of 5-hydroxytryptamine receptor 2A (Homo sapiens) (P28223 whole entry, looked up): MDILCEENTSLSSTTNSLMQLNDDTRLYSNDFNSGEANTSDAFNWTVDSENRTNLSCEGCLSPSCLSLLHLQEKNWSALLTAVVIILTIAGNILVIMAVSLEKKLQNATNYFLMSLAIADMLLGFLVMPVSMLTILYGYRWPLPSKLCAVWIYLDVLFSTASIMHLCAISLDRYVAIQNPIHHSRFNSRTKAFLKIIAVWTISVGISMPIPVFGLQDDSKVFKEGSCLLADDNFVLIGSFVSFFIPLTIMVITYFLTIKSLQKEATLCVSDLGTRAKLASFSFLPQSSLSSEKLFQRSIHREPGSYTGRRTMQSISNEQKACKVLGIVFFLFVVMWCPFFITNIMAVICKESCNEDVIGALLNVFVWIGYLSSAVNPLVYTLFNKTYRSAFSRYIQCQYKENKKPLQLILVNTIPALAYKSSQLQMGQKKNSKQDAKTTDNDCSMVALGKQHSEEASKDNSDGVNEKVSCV
Sequence of D(2) dopamine receptor (Homo sapiens) (P14416 whole entry, looked up): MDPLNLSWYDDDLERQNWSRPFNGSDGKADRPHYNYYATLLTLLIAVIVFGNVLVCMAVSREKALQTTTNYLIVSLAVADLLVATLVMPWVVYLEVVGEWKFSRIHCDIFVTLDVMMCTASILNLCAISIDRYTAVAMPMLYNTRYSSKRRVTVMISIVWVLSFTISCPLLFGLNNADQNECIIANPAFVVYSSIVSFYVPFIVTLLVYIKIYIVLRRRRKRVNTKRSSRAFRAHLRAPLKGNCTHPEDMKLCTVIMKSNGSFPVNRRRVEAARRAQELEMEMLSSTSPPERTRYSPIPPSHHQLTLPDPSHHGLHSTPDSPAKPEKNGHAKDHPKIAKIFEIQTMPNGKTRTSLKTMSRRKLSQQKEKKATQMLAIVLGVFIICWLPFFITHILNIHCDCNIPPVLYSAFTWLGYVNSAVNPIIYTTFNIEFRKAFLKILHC
Sequence of Beta-2 adrenergic receptor (Homo sapiens) (P07550 whole entry, looked up): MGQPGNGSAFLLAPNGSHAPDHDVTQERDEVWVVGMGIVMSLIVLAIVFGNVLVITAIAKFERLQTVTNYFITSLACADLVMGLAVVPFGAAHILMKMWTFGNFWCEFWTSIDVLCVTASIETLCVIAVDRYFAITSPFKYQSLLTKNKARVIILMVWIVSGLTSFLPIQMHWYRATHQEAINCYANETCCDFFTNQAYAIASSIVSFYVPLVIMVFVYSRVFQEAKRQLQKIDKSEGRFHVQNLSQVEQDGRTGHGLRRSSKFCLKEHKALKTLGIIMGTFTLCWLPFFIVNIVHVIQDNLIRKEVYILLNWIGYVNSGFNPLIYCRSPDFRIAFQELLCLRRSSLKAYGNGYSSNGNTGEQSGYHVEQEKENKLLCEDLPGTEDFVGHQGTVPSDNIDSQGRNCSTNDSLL
Sequence of Muscarinic acetylcholine receptor M1 (Homo sapiens) (P11229 whole entry, looked up): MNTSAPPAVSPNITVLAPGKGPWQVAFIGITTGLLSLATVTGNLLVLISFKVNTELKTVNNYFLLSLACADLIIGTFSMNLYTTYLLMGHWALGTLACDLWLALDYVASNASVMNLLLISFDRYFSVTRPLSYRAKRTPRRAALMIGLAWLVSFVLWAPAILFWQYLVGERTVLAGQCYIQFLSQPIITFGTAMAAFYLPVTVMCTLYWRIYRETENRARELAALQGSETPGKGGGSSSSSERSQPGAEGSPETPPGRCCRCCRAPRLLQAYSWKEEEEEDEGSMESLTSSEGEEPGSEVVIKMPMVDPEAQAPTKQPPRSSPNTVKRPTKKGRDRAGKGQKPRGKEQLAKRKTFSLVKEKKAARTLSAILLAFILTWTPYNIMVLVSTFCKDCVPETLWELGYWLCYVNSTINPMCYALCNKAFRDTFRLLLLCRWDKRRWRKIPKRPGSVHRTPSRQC

On to `CCN1CCC[C@H]1CNC(=O)c1c(OC)ccc(Br)c1OC`, for which the Potency result in [1], in assay [2], in assay [3], in assay [4], in assay [5] and in assay [6] was “inactive” in each case. The Potency result in assay [7], in [8], in assay [9], in [10], in assay [11] and in assay [12] was “inactive” in each case. Also, the Potency entry in assay [13] and in assay [14] was “inactive” each time.

`COC1=C(OC)C(=O)C(CCCCCCCCCCO)=C(C)C1=O`: the Potency in assay [1] was 10.6 µM (active). Moreover, the Potency result in assay [2], in assay [3], in assay [4], in [5], in [6] and in assay [12] was “inactive” each time. Also, the Potency entry in assay [13], in [14], in [15] and in assay [16] was “inactive” throughout.

Consider `Cc1ccc(-c2cc(C(F)(F)F)nn2-c2ccc(S(N)(=O)=O)cc2)cc1`, for which the Potency entry in assay [1], in assay [2], in assay [3], in [4], in [5] and in [7] was “inactive” each time. Moreover, the Potency result in assay [14] and in assay [15] was “inactive” in each case. Also, the Potency in [6] is 36.2 µM (active) and inactive; in assay [13], 60.9 µM (active); in [16] it was 60.9 µM (active) and inactive.

With `O=Cc1ccccc1S(=O)(=O)O`, the Potency result in [1], in assay [2], in assay [3], in assay [4], in [5] and in [6] was “inactive” each time. Also, the Potency result in [7], in assay [8], in [17], in assay [9], in assay [11] and in assay [12] was “inactive” in each case. Moreover, the Potency entry in assay [13], in assay [14], in [15] and in [16] was “inactive” each time.

As to `C#C[C@]1(O)CC[C@H]2[C@@H]3CCc4cc(OC5CCCC5)ccc4[C@H]3CC[C@@]21C`, the Potency entry in assay [1], in [2], in assay [3], in assay [4], in assay [18] and in [7] was “inactive” each time. Further, the Potency result in [19], in assay [8], in assay [17], in [10], in [12] and in [13] was “inactive” each time. Moreover, the Potency entry in assay [14] and in assay [15] was “inactive” each time.

For the molecule `CC1CCCNC1` (stereo unspecified), the Potency in assay [1] is 67.1 µM (active). The Potency entry in assay [2], in [3], in [4], in assay [18], in assay [7] and in assay [19] was “inactive” in each case. The Potency result in assay [8], in assay [17], in [9], in [10], in assay [11] and in assay [12] was “inactive” throughout. The Potency entry in assay [13], in assay [14], in assay [15] and in [16] was “inactive” throughout.

With `OCCN1CCOCC1`, the Potency result in assay [1], in assay [2], in assay [3], in assay [4], in [5] and in assay [7] was “inactive” throughout. The Potency result in [8], in assay [17], in assay [9], in assay [10], in assay [11] and in [12] was “inactive” in each case. For the same molecule, the Potency result in assay [13], in assay [15] and in assay [16] was “inactive” in each case.

As for `CCCCCCC(O)CCCCCCCCCCC(=O)O` (stereo unspecified), the Potency entry in [1], in [2], in assay [3], in assay [4], in [5] and in assay [6] was “inactive” each time. In addition, the Potency result in assay [7], in assay [9], in [10], in assay [11], in assay [12] and in assay [13] was “inactive” throughout. Moreover, the Potency entry in assay [14] and in assay [15] was “inactive” each time. Further, the Potency in assay [17] is 3.9 µM (active) and inactive.

On to `COc1ccc2nc(S(=O)Cc3ncc(C)c(OC)c3C)[nH]c2c1` (stereo unspecified), for which the Potency in assay [1] was 67.8 µM (active) and 26.6 µM (active). The Potency result in assay [2], in assay [3], in assay [4], in assay [5], in assay [6] and in assay [7] was “inactive” each time. Moreover, the Potency result in [12], in assay [13], in [15] and in assay [16] was “inactive” in each case.

Regarding `S=c1[nH]c2ccccc2s1`, the Potency in assay [1] is 21.7 µM (active); in assay [11] it was 48.6 µM (active). For the same molecule, the Potency result in assay [2], in assay [3], in assay [4], in assay [18], in assay [6] and in [8] was “inactive” in each case. In addition, the Potency result in assay [17] and in assay [10] was “inactive” in each case.

With `CN1CC[C@H](c2c(O)cc(O)c3c(=O)cc(-c4ccccc4Cl)oc23)[C@H](O)C1`, the Potency in assay [1] was 0.0841 µM (active). The Potency entry in assay [2], in assay [3], in assay [4], in assay [18], in [7] and in [8] was “inactive” throughout. Further, the Potency entry in assay [17], in assay [9], in assay [10], in [13], in [15] and in [16] was “inactive” throughout.

On to `CC(C)c1nc(CN(C)C(=O)N[C@H](C(=O)N[C@@H](Cc2ccccc2)C[C@H](O)[C@H](Cc2ccccc2)NC(=O)OCc2cncs2)C(C)C)cs1`, for which the Potency entry in assay [1], in [2], in assay [3], in assay [4], in [5] and in assay [6] was “inactive” each time. For the same molecule, the Potency entry in assay [7], in assay [13] and in [16] was “inactive” each time.

`O=C1CCCN1C1CCCCC1`: the Potency result in assay [1], in assay [2], in assay [3], in [4], in assay [5] and in [6] was “inactive” each time. Further, the Potency result in [7], in assay [8], in assay [9], in assay [10], in assay [11] and in [12] was “inactive” throughout. The Potency entry in assay [13], in assay [15] and in assay [16] was “inactive” throughout.
